Compounds with a hit are over-represented: about 10% of the library has one in this group of screens.
SW480 rereplic = inducers of DNA re-replication in SW480 colon cancer cells | SW480 DNA re-replication, Hoechst DNA content imaging, 48 h | Potency, µM (titrated, usually from 46.1 µM), for inactives: at the highest dose re-replication activation, actives largely listed as activators | actives 1.8% (n = 340,000) | AID 624297; also: % of control where 0% means no effect; nearly all actives have a fitted effect of over 55% in size
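First, 250 cells per well were seeded. Next, compound or vehicle (23 nL) was pinned in, plates sat 48 hr at 37 C. Finally Hoechst was added for 40 min before fluorescence scanning.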
MCF10A rerep = induces DNA re-replication in MCF 10a normal breast cells. MCF 10A DNA re-replication, Hoechst nuclear intensity, 48 h. Potency, µM (highest dose often 46.1 µM), for inactives: at the highest dose activity, positive = re-replication, hits mostly activators. actives 2.9% (n = 350,000). AID 624296; also: % of control where 0% means no effect; nearly all actives have a fitted effect of over 50% in size
RORg inh = blocks mouse ROR gamma transcriptional activity | actives 5.4% (n = 310,000) | Potency, µM (top dose mostly 53.6 µM), for inactives: top-dose activity change, negative = inhibition, actives largely listed as inhibitors | Drosophila S2 Gal4-RORgamma UAS-luciferase reporter, 20 h | P51450; also: % is scaled to controls: 0 for no effect and ±100 for the full control effect; nearly all actives have a fitted effect of over 60% in size
Target sequence (P51450 whole entry, looked up, the tested form may be a part): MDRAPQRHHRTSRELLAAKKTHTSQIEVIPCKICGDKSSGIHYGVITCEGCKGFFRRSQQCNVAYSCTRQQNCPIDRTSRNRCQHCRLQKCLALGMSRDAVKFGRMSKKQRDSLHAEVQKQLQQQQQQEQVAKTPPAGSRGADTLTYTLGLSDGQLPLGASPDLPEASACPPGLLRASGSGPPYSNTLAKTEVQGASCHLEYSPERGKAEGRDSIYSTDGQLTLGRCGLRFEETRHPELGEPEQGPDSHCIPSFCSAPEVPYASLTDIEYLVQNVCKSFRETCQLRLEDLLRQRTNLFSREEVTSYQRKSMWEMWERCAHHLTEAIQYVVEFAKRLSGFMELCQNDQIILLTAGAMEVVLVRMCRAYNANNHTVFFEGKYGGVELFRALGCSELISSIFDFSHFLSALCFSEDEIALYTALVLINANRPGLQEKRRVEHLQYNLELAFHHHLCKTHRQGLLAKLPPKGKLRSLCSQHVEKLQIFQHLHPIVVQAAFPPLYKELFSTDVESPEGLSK
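Using a luciferase readout, inhibitors were identified by reduced reporter activity in Drosophila cells coexpressing a copper-inducible Gal4–ROR gamma fusion and UAS-driven Photinus luciferase, incubated 20 hr after 700 uM copper sulfate.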
VP16 counter = counter-screen for ROR gamma inhibitors: Gal4-VP16 reporter | Potency, µM (titrated, usually from 53.6 µM), for the others: at the highest dose activity, negative = inhibition, hits mostly inhibitors | Drosophila S2 Gal4-VP16 UAS-luciferase, luminescence, 20 h | actives 3.5% (n = 310,000);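 also: Gal4-VP16 expression switched on by copper sulfate through the metallothionein promoter; % is scaled to controls: 0 for no effect and ±100 for the full control effect; nearly all actives have a fitted effect of over 50% in size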
ELG1 DNA repair = ELG1-dependent DNA repair inhibition | Potency, µM (series often up to 46.1 µM), without a hit: at the highest dose activity change, negative = inhibition, usual class: inhibitors | AID 504467 | HEK293T ELG1-luciferase reporter, luminescence, 16 h; DNA damage induced by 5-fluorouridine | actives 2.3% (n = 330,000); also: % is scaled to controls: 0 for no effect and ±100 for the full control effect; nearly all actives have a fitted effect of over 55% in size
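Quantitative HTS, concentration-response format. 2,000 cells/well co-treated with 5-fluorouridine and compound, 16 hr in 5% CO2 at 37 °C; ONE-Glo luminescence read after 30 min.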
Active calls of the source: *; ? = inconclusive; . = not tested or not shown; [ ] = dose if it differs, or a comment. Calls follow the shape of the dose curve; as a rule, active = well fitted curve in the direction sought with a large enough effect; inconclusive = small, poorly fitted or top-dose-only effect, or another doubt; inactive = no such curve, though single readings can be large; an effect the other way counts as inactive or inconclusive. Potency is read from the fitted curve at half-maximal effect.

SMILES	SW480 rereplic	MCF10A rerep	RORg inh	VP16 counter	ELG1 DNA repair
COc1ccc(NC(=O)c2cc(-c3ccccn3)nc3ccccc23)c(OC)c1	1%	12%	.	.	8.2µM*
CCOc1[nH]n(-c2ccccc2)c(=O)c1C=Nc1ccc(C)cc1	1%	-6%	22%	-6%	-3%
C(#Cc1ccccc1)CN1CCCCC1	-8%	-4%	2%	3%	6%
COc1ccc2ccccc2c1/C=N/Nc1ccc(Cl)c(C(=O)O)c1	0%	?	-29%	7%	17%
COc1cc(COCC(O)CN2CCN(CCN3C(=O)c4cccc5cccc(c45)C3=O)CC2)cc(OC)c1OC (stereo unspecified)	?	-39%	-35%	-3%	12µM*
COc1ccc(NC(=O)Cc2ccc(C)cc2)cc1S(=O)(=O)N1CCCCC1	-5%	-2%	.	.	?
Cc1noc(C)c1CSc1nc2[nH]ncc2c(=O)n1-c1ccccc1	?	1.3µM*	43%	-12%	?
Cn1c(N2CCCC2)nc2c1c(=O)n(Cc1ccc(Cl)cc1)c(=O)n2C	-3%	6%	-38%	-3%	21µM*
CN1CC(c2ccccc2)C2(SC(=S)N(Cc3ccco3)C2=O)C12C(=O)Nc1ccccc12 (stereo unspecified)	?	6.5µM*	?	?	?
CCNC(=S)N/N=C(\C)c1ccco1	?	?	4µM*	13µM*	14%
COc1ccc(-c2nn(-c3ccccc3)cc2/C=C/C(=O)NCCCn2ccnc2)cc1OC	?	?	2%	-5%	16µM*
Cc1ccc(-c2oc3ccccc3c(=O)c2OCC(=O)O)cc1	-17%	10%	0%	4%	-1%
O=S(=O)(NCc1ccccc1)c1ccc(NC(=S)NCc2ccco2)cc1	-3%	-2%	?	-16%	?
COc1ccc(C(=O)NCC(C)(C)N2CCOCC2)cc1S(=O)(=O)N1CCCC1	-4%	2%	.	.	13%
CCOC(=O)Cc1csc(NC(=O)c2ccc(S(=O)(=O)N3CCCC3)cc2)n1	-3%	-9%	?	-23%	?
Oc1ccc(/C=N/Nc2cccc3cccnc23)c(O)c1	1%	-1%	2.5µM*	-9%[0.365 µM]	?
COc1ccc(CN(C)C(=O)Cn2cc(C)c(=O)[nH]c2=O)cc1OC	-56%	-1%	.	.	.
Nc1nc(C(=O)N2CCOCC2)nn1S(=O)(=O)c1ccc(Cl)cc1	1%	-1%	-23%	1%	3%
S=c1[nH]nc(-c2ccccn2)n1/N=C/c1cccc(Cl)c1	-2%	0%	11µM*	?	-12%
CCCN1C(=O)c2cc(C(=O)Nc3cccc(C(C)=O)c3)ccc2C1Nc1cccc(C(C)=O)c1 (stereo unspecified)	5%	9%	18%	-1%	16µM*
CCC(=O)N1CCN(c2ccnc3cc(Cl)ccc23)CC1	-5%	2%	-7%	1%	-16%
O=C(NC(=S)Nc1ccccc1N1CCOCC1)c1ccc(-c2ccccc2F)o1	16%	5%	2.8µM*	-9%	?
CCOC(=O)CSc1n[nH]c(NS(=O)(=O)c2ccccc2C(F)(F)F)n1	16%	-2%	-5%	-8%	17%
Cc1cc(C(=O)CSc2nc(N)cc(=O)[nH]2)ccc1F	7%	13µM*	-1%	-12%	-6%
O=C(NCC1CCCO1)c1ccc2c(=O)n(CC3CCCO3)c(=S)[nH]c2c1 (stereo unspecified)	-4%	-3%	-8%	4%	-23%
O=C(NNc1nc(-c2ccccc2)c2cc(Br)ccc2n1)c1ccc(S(=O)(=O)N2CCOCC2)cc1	?	7%	7.9µM*	13µM*	?
CCNC(=S)N1N=C2c3ccccc3CCC2C1c1ccc(F)cc1 (stereo unspecified)	29%	6.5µM*	8.9µM*	?	?
Cc1ccc(Nc2nc(N/N=C/c3c[nH]c4ccccc34)nc(N3CCOCC3)n2)cc1	13µM*	?	11µM*	?	16µM*
COc1ccc(NC(=O)/C(C#N)=C/c2ccc(-c3ccc(Cl)c(C(=O)O)c3)o2)cc1	-1%	-2%	11µM*	?	?

Screens as filed in PubChem.
